Compound activity from PubChem BioAssay.
An excerpt weighted towards active compounds, which were near 5.2% of everything screened.
Tau ThT inhib: inhibitors of human tau fibril formation, thioflavin T binding. P10636. recombinant tau K18 P301L, heparin-induced fibrillization, ThT fluorescence. Potency, µM (highest dose often 57.4 µM), hits mostly inhibitors. hit rate 2.1% among 270,000. AID 1460; active = well fitted curve in the direction sought with a large enough effect; inconclusive = small, poorly fitted or top-dose-only effect, or another doubt; inactive = no such curve, though single readings can be large; an effect the other way counts as inactive or inconclusive; note: nearly all actives have a fitted effect of over 55% in size
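ThT emission at 510 nm, taken 1 hr after adding 30 uM dye, quantifies aggregates formed when 20 uM heparin acts on human tau K18 P301L for 6 hr at 37 C.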
Sfp inh: inhibitors of Bacillus subtilis Sfp phosphopantetheinyl transferase | Q9F4F7 | Biochemical Sfp PPTase activity, qHTS | Potency, µM, usual class: inhibitors | hit rate 3.5% among 310,000; active = well fitted curve in the direction sought with a large enough effect; inconclusive = small, poorly fitted or top-dose-only effect, or another doubt; inactive = no such curve, though single readings can be large; an effect the other way counts as inactive or inconclusive;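 note: the enzyme is Sfp with the accession as filed and its product quenches rhodamine fluorescence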
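Fluorescence-quenching assay: 15 nM Sfp-PPTase preincubated 15 min at room temperature with compound, then 5 uM rhodamine-CoA and 12.5 uM BHQ-2-labelled YbbR peptide added. Fluorescence (ex 525/em 598 nm) read at start and after 30 min; difference gives rate.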
Tau fluor cs: counter-screen for tau fibril formation inhibitors; Potency, µM (top dose mostly 57.7 µM); tau K18 P301L (four-repeat tau fragment) Alexa594 fluorescence, heparin fibrillization; hit rate 0.93% among 280,000; active = well fitted curve in the direction sought with a large enough effect; inconclusive = small, poorly fitted or top-dose-only effect, or another doubt; inactive = no such curve, though single readings can be large; an effect the other way counts as inactive or inconclusive; note: nearly all actives have a fitted effect of over 55% in size
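Human K18 P301L tau (15 uM unlabeled plus 0.24 uM Alexa 594-labeled, final) in 100 mM sodium acetate pH 7 was mixed with compound and 20 uM heparin and incubated 6 hr at 37 C.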
FBPA coupling cs: inhibits coupling enzyme system, counter-screen for aldolase hits | coupling enzyme system counterscreen, AmpLite Red fluorescence | activity change, negative = inhibition, % at 58.2 µM, hits read low | hit rate 0.67% among 290,000; in the data active = activity change below about -30%
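First, compound is pin-transferred into glyceraldehyde-3-phosphate coupling-enzyme reagent at 57.5 uM final and held 10 min at RT. Next, substrate, coupling system and AmpLite Red are added. After 20 min RT, fluorescence (525/598 nm) is read.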
Tau fibril FP: blocks human tau fibril formation measured by polarization. Potency, µM (titrated, usually from 57.7 µM), actives largely listed as inhibitors. P10636. hit rate 0.39% among 280,000. K18 P301L tau heparin fibrillization, Alexa594 FP, 6 h; active = well fitted curve in the direction sought with a large enough effect; inconclusive = small, poorly fitted or top-dose-only effect, or another doubt; inactive = no such curve, though single readings can be large; an effect the other way counts as inactive or inconclusive; note: nearly all actives have a fitted effect of over 55% in size
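Compound effects on tau fibrillization are measured by Alexa 594 fluorescence polarization (ex 555, em 632 nm). K18 P301L tau is used at 15 uM with 0.24 uM labeled tracer, and 20 uM heparin induces aggregation over 6 hr at 37 C.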
Sfp inh conf: confirmation of Bacillus subtilis Sfp PPTase inhibitors; AID 2701; shares compounds with Sfp inh; Potency, µM (series often up to 114 µM), most hits filed as inhibitors; Sfp PPTase enzymatic assay, qHTS titration; hit rate 79% among 380; active = well fitted curve in the direction sought with a large enough effect; inconclusive = small, poorly fitted or top-dose-only effect, or another doubt; inactive = no such curve, though single readings can be large; an effect the other way counts as inactive or inconclusive
CASP1 redox cat: counter-screen for redox active human caspase-1 inhibitors with catalase; shares compounds with FBPA coupling cs; caspase-1 Ac-WEHD-AFC fluorescence rate, catalase buffer; Potency, µM (series often up to 57.5 µM), usual class: inhibitors; 30 tested, under 10 active; AID 888
Casp1 confirm: blocks human caspase-1 activity in concentration-response; purified caspase-1, fluorogenic substrate cleavage; shares compounds with FBPA coupling cs; hit rate 20% among 60; Potency, µM (top dose mostly 57.5 µM), actives largely listed as inhibitors
CASP7 inh CRC: confirmation of allosteric or competitive inhibitors of human caspase-7. shares compounds with FBPA coupling cs. recombinant caspase-7, fluorogenic substrate cleavage. Potency, µM (titrated, usually from 57.5 µM), usual class: inhibitors. 60 tested, under 10 active; active = well fitted inhibition curve with a large enough effect in the main read-out, with a control signal flat, not every such curve was filed as active; inconclusive = small, poorly fitted or top-dose-only effect, or a change in a side signal; inactive = no such curve, though single readings can be large or run the other way
CASP7 redox cys: caspase-7 inhibition with cysteine present; shares compounds with FBPA coupling cs; caspase-7 enzyme with cysteine, fluorogenic substrate, redox counterscreen; Potency, µM (top dose mostly 57.5 µM), usual class: inhibitors; 60 tested, under 10 active; AID 908
Casp7 catalase: inhibits caspase-7 in catalase buffer, redox counter-screen. shares compounds with FBPA coupling cs. Caspase-7 Ac-DEVD-AFC fluorescence rate, catalase buffer. Potency, µM (highest dose often 57.5 µM), usual class: inhibitors. 30 tested, under 10 active. AID 909
CASP1 redox cys: inhibits caspase-1 in cysteine buffer, redox counter-screen; AID 929; recombinant caspase-1, fluorogenic substrate, cysteine buffer; Potency, µM (titrated, usually from 57.5 µM), hits mostly inhibitors; 60 tested, under 10 active; shares compounds with FBPA coupling cs
Hits are given with their value; n = inactive; u = inconclusive; x = not tested or not shown; ! = not confirmed by another sample; [ ] = remark or other dose. Unless noted, calls come from the whole dose curve; as a rule, active = well fitted inhibition curve with a large enough effect in the main read-out, with a control signal flat; inconclusive = small, poorly fitted or top-dose-only effect, or a change in a side signal; inactive = no such curve, though single readings can be large or run the other way.

SMILES	Tau ThT inhib	Sfp inh	Tau fluor cs	FBPA coupling cs	Tau fibril FP	CASP1 redox cat	Casp1 confirm	CASP7 inh CRC	CASP7 redox cys	Casp7 catalase	CASP1 redox cys	others
COc1cccc(Cn2cccc(NC(=O)NC3CCCCC3)c2=O)c1	n	n	n	n	n	n	n	n	n	n	n
Cc1c(C)c2c(cc(C)c3c(-c4ccccc4)coc32)oc1=O	n	x	n	x	n	x	x	x	x	x	x
COc1ccccc1Nc1nc(-c2ccccc2)nc2ccccc12	n	n	u	n	u	x	x	x	x	x	x
O=C(Nc1ccc2c(c1)OCO2)[C@@H]1[C@@H]2C(=O)N(C3CCCCC3)C(=O)[C@@H]2C2c3ccccc3C=CN21 (stereo partly drawn)	u	n	u	-35	n	n	n	n	n	n	n
COc1cc2c(cc1OC)CN(C(=O)CSc1nc3[nH]ncc3c(=O)n1-c1ccccc1)CC2	n	n	n	n	n	n	n	u	u	n	n
O=P(O)(O)C(O)(Cn1ccnc1)P(=O)(O)O	n	n	n	n	n	x	x	x	x	x	x
COc1cc(OC)c(NC(=O)C(CC(C)C)N2Cc3ccccc3C2=O)cc1Cl (stereo not drawn)	n	x	n	x	n	x	x	x	x	x	x
Cc1cc(C)n(CC(=O)N/N=C/c2cc(Br)cc([N+](=O)[O-])c2O)n1	u	n	n	n	n	x	x	x	x	x	x
O=C(CSc1ncnc2sc3c(c12)CCCCC3)NCc1ccco1	n	14.1µM	n	n	n	x	x	x	x	x	x	Sfp inh conf=52.7µM
Cc1nc(-c2ccccc2)c(-c2ccncc2)o1	x	n	x	n	x	x	x	x	x	x	x
Cc1cc(C)cc(C(=O)N(C)[C@H](Cc2ccc(-c3ccccc3)cc2)C(=O)N[C@@H](Cc2c[nH]c3ccccc23)C(=O)O)c1	u	n	n	n	n	x	u	16µM	16µM	x	u
CC(C)(SC(=S)N1CCOCC1)C(=O)O	n	n	n	n	n	x	x	x	x	x	x
COc1ccc(NC(=O)NC(C)(C(F)(F)F)C(F)(F)F)cc1	n	n	n	n	n	x	x	x	x	x	x
COc1cc(=O)[nH]c(SCc2c(F)c(F)c(F)c(F)c2F)n1	n	n	n	n	n	x	n	n	n	x	n
C=C1CC2C3C=C(C)C4=CC(=O)CCC4(C)C3CCC2(C)[C@@]1(OC(C)=O)C(C)=O (stereo partly drawn)	x	n	x	x	x	x	x	x	x	x	x
CC(=O)Nc1cc(OC(C)=O)c2nonc2c1OC(C)=O	1.1µM	40µM	u	-77	2µM	n	n	n	n	n	u
CC(=O)OC(C(=O)Nc1nccs1)c1ccccc1 (stereo not drawn)	x	n	x	n	x	x	x	x	x	x	x
COc1ccc(C2CC(=O)N3CN(c4ccccc4F)CSC3=C2C#N)cc1OC (stereo not drawn)	28µM	8.9µM	n	n	u	n	n	n	n	n	n
COc1ccc(S(=O)(=O)Nc2ccc(O)c3ccccc23)cc1	u	n	u	n	u	n	n	n	n	n	n
CC1(C)C(=O)NC2=C1C(=O)C(=O)c1ccccc12	18µM	50µM!	n	-76	u	x	4µM	u	n	x	n
